These results are taken from PubChem BioAssay.

A number with no mark means an inactive call. Active and inactive are the calls of the source. Rule as the data show it, unless noted: active = inhibition above about 30%; inactive = the rest.

Assay [1] addresses Nuclear receptor coactivator 3 (Homo sapiens) (UniProt Q9Y6Q9). The assay can be described thus: SRC3 coactivator transcriptional activity inhibitors, confirmation, cell-based, luminescence, quadruplicate (AID 588792;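 active = mean inhibition over 43.08%, the solvent-only control mean plus 3 SD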;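 also: 0% = DMSO treated cells and 100% = gossypol at 36 µM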). Conditions: HEK293 GAL4-SRC3 luciferase reporter, at 3.6 µM, stronger effect = higher value. In general terms: Reporter assays use an easily measured gene product as a stand-in for the process of interest.

Assay [2] has as its system transactivating tegument protein VP16 (Human herpesvirus 1), Gal4-VP16 luciferase reporter. The assay is described as follows: VP16 transactivation inhibitors, counter-screen for SRC3 inhibitor project, cell-based, luminescence, high throughput (AID 588794). Conditions: mammalian cells, VP16-driven luciferase reporter luminescence; at 3.6 µM; stronger effect = higher value. In general terms: Counterscreens check selectivity or assay interference.

For assay [3], the target named is Nuclear receptor coactivator 1 (Homo sapiens) (UniProt Q15788). The assay is described as follows: SRC1 coactivator transcriptional activity inhibitors, confirmation, cell-based, luminescence, quadruplicate (AID 588820;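 active = mean inhibition above 46.68%, the untreated control wells mean plus 3 SD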;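 also: 0% = DMSO wells and 100% = gossypol 36 µM treated wells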). The note with it: HEK293 GAL4-SRC1 luciferase reporter, at 3.6 µM, stronger effect = higher value.
Assay [4] can be described thus: VP16 transactivation inhibitors, counter-screen for SRC1 inhibitor project, cell-based, luminescence, high throughput (AID 588824; in the data active = inhibition above about 25%). Conditions: cell-based VP16 transactivation luciferase luminescence; at 3.6 µM; stronger effect = higher value.
Assay [5] is described as follows: StAR promoter reporter inhibitors, counter-screen for LRH-1 inverse agonist project, cell-based, luminescence, high throughput (AID 651611; in the data active = inhibition above about 28%). Conditions: StAR promoter luciferase reporter counterscreen, at 3.6 µM, stronger effect = higher value.
Assay [6] deals with Nuclear receptor subfamily 5 group A member 2 (Homo sapiens) (UniProt O00482). The assay is described as follows: LRH-1 (NR5A2) inverse agonists, retest, confirmation, cell-based, luminescence (AID 651613; in the data active = inhibition above about 42%;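 also: HEK293T cells co-transfected with LRH-1 and StAR promoter luciferase reporter; 0% = vehicle wells and 100% = parental cells lacking receptor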). The note with it: cell-based LRH-1 luciferase reporter, inverse agonism; at 3.6 µM; stronger effect = higher value.
Assay [7] deals with Steroidogenic factor 1 (Homo sapiens) (UniProt Q13285). The assay is described as follows: SF1 (NR5A1) inverse agonists, counter-screen for LRH-1 inverse agonist project, cell-based, luminescence, high throughput (AID 651614; in the data active = inhibition above about 44%;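 also: cells cotransfected with StAR promoter reporter and SF1 expression vector; 0% = vehicle on cells with receptor and 100% = vehicle on cells lacking receptor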). Conditions: cell-based SF1 luciferase reporter, at 3.6 µM, stronger effect = higher value.
The nature of assay [8]: VP16 transactivation reporter inhibitors, counter-screen for LRH-1 inverse agonist project, cell-based, luminescence, high throughput (AID 651615; in the data active = inhibition above about 33%). Conditions: Gal4-VP16 luciferase reporter cells, at 3.6 µM, stronger effect = higher value.
Assay [9] deals with transactivating tegument protein VP16 (Human herpesvirus 1). The assay can be described thus: VP16 transactivation reporter inhibitors, counter-screen for SRC2 inhibitor project, cell-based, luminescence, single concentration (AID 652007; in the data active = inhibition above about 36%). The note with it: cell-based VP16 transactivation luciferase reporter, at 8.9 µM, stronger effect = higher value.
Assay [10] deals with Nuclear receptor coactivator 2 (Homo sapiens) (UniProt Q15596). The assay can be described thus: SRC2 coactivator transcriptional activity inhibitors, confirmation, cell-based, luminescence, HEK293, triplicate (AID 652008;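 active = mean inhibition above 46.5%, the solvent-only control mean plus 3 SD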;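 also: 0% = DMSO-treated cells and 100% = Gossypol at 36 µM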). The note with it: HEK293 GAL4-SRC2 luciferase reporter, at 8.9 µM, stronger effect = higher value.
Chain of Nuclear receptor coactivator 2 (Homo sapiens) (Q15596 whole entry, looked up, the tested form may be a part): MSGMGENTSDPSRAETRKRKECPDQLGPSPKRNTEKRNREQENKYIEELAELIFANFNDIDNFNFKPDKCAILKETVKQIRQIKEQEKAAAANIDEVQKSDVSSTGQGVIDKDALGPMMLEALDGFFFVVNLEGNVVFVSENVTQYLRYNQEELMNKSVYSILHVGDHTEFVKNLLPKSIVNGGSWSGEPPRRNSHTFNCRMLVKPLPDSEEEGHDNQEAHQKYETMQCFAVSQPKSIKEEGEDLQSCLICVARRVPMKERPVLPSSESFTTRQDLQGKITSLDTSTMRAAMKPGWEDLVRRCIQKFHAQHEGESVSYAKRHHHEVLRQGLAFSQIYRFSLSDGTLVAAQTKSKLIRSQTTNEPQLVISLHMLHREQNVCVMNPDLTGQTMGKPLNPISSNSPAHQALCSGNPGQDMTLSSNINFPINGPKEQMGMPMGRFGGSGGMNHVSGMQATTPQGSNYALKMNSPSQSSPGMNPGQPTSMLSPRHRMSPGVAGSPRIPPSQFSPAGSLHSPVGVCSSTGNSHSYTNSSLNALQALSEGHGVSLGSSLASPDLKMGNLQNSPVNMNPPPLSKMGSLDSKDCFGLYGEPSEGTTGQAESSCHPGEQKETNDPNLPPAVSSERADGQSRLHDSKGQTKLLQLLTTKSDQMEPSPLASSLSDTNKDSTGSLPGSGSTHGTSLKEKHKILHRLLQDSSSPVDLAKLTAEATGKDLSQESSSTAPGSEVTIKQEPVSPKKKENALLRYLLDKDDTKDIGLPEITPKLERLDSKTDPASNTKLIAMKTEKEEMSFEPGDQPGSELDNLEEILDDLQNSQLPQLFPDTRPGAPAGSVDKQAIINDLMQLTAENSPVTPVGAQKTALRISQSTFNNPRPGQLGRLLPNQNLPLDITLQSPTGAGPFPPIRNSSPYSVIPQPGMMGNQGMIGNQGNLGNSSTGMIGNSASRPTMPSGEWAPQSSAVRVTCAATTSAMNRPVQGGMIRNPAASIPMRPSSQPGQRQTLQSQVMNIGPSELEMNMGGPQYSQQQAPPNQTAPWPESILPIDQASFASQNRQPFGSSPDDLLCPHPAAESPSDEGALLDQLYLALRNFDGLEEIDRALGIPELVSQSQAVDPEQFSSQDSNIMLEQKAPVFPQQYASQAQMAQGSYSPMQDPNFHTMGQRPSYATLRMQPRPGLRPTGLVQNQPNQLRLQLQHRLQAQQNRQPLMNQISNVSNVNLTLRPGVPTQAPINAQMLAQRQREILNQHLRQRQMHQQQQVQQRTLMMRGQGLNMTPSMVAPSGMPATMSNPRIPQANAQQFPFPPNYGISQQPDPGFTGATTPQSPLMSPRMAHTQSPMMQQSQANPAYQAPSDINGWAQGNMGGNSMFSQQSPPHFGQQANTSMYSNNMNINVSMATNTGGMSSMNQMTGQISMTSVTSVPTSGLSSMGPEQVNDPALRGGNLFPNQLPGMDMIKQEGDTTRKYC

Chain of Nuclear receptor subfamily 5 group A member 2 (Homo sapiens) (O00482 whole entry, looked up): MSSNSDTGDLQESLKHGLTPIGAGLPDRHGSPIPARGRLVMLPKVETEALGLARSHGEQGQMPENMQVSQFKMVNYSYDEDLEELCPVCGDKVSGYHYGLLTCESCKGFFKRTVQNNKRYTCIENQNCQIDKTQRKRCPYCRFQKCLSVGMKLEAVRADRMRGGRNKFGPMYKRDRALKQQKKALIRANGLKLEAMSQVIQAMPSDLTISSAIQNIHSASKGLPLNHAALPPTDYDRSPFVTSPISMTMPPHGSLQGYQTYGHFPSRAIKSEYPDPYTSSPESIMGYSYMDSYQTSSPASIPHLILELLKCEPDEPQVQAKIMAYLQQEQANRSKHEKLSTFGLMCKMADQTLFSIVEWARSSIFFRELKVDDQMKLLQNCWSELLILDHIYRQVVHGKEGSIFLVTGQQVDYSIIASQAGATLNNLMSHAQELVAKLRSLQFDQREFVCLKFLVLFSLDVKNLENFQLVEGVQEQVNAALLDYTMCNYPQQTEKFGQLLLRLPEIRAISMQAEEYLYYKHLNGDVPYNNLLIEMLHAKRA
Chain of Steroidogenic factor 1 (Homo sapiens) (Q13285 whole entry, looked up, the tested form may be a part): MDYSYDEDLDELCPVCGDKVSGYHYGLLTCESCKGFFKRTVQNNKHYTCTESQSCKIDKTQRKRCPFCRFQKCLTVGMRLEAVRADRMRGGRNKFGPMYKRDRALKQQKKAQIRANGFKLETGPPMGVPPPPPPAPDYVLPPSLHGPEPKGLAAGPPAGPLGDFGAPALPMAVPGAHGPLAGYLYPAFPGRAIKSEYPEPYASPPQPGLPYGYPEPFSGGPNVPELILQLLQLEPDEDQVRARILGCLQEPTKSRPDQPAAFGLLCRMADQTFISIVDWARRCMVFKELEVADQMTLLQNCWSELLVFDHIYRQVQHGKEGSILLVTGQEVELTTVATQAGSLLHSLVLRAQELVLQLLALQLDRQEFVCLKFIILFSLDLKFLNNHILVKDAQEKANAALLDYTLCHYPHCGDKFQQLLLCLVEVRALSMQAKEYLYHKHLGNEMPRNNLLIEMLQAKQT
Chain of Nuclear receptor coactivator 1 (Homo sapiens) (Q15788 whole entry, looked up, the tested form may be a part): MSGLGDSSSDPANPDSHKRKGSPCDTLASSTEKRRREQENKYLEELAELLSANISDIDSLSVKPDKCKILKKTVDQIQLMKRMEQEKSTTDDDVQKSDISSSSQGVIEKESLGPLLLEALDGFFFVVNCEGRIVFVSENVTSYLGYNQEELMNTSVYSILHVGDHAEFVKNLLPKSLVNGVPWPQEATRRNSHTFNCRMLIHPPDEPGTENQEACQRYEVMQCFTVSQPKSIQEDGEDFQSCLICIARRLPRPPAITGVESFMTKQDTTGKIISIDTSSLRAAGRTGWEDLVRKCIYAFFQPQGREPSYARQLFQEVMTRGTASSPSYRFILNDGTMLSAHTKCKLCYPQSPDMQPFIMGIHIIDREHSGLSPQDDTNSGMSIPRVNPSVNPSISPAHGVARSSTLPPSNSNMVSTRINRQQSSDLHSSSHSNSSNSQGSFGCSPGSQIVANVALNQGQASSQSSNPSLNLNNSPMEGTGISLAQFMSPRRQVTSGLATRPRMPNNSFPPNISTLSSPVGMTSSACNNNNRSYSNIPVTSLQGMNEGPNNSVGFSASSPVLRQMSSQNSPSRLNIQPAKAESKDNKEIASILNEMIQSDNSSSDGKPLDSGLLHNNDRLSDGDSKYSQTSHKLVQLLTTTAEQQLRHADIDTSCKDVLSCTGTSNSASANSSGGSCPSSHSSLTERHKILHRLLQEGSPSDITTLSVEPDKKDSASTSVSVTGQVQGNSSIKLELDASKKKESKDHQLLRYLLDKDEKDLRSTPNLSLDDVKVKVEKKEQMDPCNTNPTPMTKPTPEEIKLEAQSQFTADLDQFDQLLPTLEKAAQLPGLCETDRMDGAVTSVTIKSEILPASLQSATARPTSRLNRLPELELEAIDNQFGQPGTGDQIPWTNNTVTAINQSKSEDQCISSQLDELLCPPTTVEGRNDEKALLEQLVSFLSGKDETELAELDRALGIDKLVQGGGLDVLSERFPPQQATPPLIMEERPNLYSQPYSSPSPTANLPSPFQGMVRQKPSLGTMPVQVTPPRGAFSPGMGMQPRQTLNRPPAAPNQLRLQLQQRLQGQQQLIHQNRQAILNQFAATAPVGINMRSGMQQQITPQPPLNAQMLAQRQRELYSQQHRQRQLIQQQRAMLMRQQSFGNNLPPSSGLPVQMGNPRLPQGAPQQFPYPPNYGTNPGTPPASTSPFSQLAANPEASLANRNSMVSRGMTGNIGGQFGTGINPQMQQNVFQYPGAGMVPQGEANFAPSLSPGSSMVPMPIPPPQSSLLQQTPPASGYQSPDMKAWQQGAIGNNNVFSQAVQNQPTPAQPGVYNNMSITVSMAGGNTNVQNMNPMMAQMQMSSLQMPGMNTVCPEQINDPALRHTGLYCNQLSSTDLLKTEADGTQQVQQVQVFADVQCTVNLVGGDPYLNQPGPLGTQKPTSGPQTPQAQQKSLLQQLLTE

Regarding `Cc1ccc(C(=O)O/N=C(\N)c2ccccn2)c(Cl)c1`, the inhibition (commonly the drop in the measured response relative to a control, in per cent) in [1] was 28.7%; in assay [2], 11.1%; in [3], -47.4%; in assay [4], -23.7%; in assay [5] it was -22.8%; in assay [6], -86.9%. Also, the inhibition is 4.43% in assay [7], -54.1% in assay [8], 50.6% (active) in assay [9] and 70.8% (active) in assay [10].
Regarding `O=C(/C=C/Nc1ccccc1Br)c1ccccn1`, the inhibition is 48.5% (active) in [1]; 32.8% (active) in [2]; 10.4% in assay [3]; 33.1% (active) in assay [4]; 58.2% (active) in assay [5]; 42.5% (active) in assay [6]. Moreover, the inhibition in assay [7] was 62.7% (active); in [8] it was 36.1% (active); in assay [9], 64.9% (active); in assay [10] it was 82.7% (active).
In the case of `Cc1nc2c(-c3ccccc3)cnn2c(N)c1-c1ccccc1`, the inhibition was 43.4% (active) in [1]; 37.4% (active) in [2]; 13.1% in assay [3]; 5.33% in assay [4]; -35.4% in assay [5]; -128% in assay [6]. For the same compound, the inhibition was -43.9% in assay [7], -38.5% in [8], 19.9% in assay [9] and 58.2% (active) in [10].
On to `CCC(C)(C)c1ccc(Oc2ccc(N)cc2)cc1`, for which the inhibition is 64.5% (active) in [1]; 52.2% (active) in [2]; 51.2% (active) in assay [3]; 48% (active) in [4]; 57.4% (active) in [5]; 87.3% (active) in assay [6]. Besides, the inhibition in [7] is 72.8% (active); in [8] it was 63.9% (active); in [9], 90.3% (active); in [10], 95.4% (active).
On to `CNC1=C(N(C(C)=O)c2ccc(Br)cc2)C(=O)c2ccccc2C1=O`, for which the inhibition in [1] was 82.4% (active); in [2] it was 84.8% (active); in [3], 74.2% (active); in [4], 84.8% (active); in assay [5], 76.4% (active); in assay [6] it was 97.4% (active). The inhibition in assay [7] is 90.8% (active); in assay [8], 89.3% (active); in assay [9] it was 18.5%; in [10], 48.9% (active).
